By inhibition is commonly meant the relative decrease from the control value, in per cent.

Our source for the inhibition values is ChEMBL document CHEMBL1961873, “Compounds: GSK PKIS; Assays: Nanosyn kinase panel” (2012).

Molecules are shown by their SMILES.

Experiment [1] has as its target Sphingosine kinase 1 (Homo sapiens) (UniProt Q9NYA1). The note with it: at 1 µM.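 Further: mean SPHK1 inhibition value reported from the GSK PKIS kinase panel screen.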
Experiment [2] deals with T1, Sphingosine kinase 2 (Homo sapiens) (UniProt Q9NRA0).
T1 sequence (whole entry): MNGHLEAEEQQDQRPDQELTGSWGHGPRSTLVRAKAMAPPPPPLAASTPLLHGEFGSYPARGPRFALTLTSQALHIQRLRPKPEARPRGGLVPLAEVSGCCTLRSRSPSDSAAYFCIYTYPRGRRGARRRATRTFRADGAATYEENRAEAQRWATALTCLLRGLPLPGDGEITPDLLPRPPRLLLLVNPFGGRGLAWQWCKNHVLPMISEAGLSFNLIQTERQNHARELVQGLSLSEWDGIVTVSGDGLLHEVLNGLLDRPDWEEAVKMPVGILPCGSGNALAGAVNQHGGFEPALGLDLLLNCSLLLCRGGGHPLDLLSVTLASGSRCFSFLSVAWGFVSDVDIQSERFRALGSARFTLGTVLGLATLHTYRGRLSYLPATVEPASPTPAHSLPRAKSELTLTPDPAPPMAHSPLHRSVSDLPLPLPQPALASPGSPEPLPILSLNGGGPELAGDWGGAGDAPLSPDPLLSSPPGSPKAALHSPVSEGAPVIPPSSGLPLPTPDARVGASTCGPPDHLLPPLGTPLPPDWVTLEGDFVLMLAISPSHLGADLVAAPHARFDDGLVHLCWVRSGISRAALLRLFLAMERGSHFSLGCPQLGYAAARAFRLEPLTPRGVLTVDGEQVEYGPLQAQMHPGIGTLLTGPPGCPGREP
The following applies: at 0.1 µM.

Experiment [3] deals with T1, Sphingosine kinase 2 (Homo sapiens). The note with it: at 1 µM.
In experiment [4] the target is Casein kinase II subunit alpha (Homo sapiens) (UniProt P68400). The note with it: at 0.1 µM.
Sequence of Casein kinase II subunit alpha (Homo sapiens) (P68400 whole entry, looked up): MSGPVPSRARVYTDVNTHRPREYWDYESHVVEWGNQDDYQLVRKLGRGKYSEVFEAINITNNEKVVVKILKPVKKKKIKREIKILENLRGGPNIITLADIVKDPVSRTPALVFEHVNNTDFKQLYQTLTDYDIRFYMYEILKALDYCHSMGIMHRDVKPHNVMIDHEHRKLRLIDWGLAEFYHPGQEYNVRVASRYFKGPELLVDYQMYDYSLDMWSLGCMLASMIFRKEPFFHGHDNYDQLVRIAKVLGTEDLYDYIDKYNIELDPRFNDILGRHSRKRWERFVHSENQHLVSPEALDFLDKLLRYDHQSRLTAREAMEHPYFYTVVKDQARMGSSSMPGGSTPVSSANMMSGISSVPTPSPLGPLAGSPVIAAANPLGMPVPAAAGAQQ
Experiment [5] has the same target. The following applies: at 1 µM.
The target of experiment [6] is T2, Inhibitor of nuclear factor kappa-B kinase subunit alpha (Homo sapiens) (UniProt O15111).
T2 sequence (whole entry): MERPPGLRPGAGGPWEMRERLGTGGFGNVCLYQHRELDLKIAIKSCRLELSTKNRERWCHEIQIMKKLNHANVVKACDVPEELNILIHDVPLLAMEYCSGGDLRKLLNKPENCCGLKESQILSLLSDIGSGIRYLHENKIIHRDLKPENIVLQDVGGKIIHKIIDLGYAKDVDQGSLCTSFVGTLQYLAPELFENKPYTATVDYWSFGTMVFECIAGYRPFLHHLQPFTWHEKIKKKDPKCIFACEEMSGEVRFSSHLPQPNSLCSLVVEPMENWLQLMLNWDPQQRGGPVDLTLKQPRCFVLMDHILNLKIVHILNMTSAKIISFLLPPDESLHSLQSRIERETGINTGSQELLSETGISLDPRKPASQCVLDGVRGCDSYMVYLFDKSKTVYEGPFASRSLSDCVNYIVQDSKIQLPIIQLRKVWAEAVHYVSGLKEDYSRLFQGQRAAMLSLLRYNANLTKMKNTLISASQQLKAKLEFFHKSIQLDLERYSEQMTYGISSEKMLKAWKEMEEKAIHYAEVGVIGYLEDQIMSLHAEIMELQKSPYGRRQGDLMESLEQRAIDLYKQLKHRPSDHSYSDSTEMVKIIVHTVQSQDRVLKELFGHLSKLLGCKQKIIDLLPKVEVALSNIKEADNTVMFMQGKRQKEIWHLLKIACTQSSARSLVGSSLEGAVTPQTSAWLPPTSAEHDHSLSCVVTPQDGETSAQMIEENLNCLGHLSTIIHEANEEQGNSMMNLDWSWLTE
The following applies: at 0.1 µM.

Experiment [7] addresses T2, Inhibitor of nuclear factor kappa-B kinase subunit alpha (Homo sapiens). The note with it: at 1 µM.
In experiment [8] the target is T3, Inhibitor of nuclear factor kappa-B kinase subunit beta (Homo sapiens) (UniProt O14920).
T3 sequence (whole entry): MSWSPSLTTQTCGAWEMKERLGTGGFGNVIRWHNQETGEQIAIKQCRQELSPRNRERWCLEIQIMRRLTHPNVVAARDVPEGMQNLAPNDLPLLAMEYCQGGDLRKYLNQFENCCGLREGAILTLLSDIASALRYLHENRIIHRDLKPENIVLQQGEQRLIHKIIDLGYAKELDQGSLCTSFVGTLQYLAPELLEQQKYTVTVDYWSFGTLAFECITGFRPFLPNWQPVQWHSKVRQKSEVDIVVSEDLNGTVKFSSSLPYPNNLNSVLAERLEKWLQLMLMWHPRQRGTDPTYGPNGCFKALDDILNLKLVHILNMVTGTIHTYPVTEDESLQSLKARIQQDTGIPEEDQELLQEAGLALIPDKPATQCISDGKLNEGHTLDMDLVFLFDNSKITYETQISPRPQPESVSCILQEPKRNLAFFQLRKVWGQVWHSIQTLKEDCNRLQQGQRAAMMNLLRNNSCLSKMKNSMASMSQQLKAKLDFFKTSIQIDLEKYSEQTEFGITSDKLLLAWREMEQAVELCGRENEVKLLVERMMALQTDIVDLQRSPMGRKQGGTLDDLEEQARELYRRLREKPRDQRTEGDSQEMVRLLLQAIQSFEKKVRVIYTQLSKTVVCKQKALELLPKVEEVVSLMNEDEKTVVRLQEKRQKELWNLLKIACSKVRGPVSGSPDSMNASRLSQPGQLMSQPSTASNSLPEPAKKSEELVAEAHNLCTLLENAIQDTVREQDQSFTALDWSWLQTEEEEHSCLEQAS
The note with it: at 0.1 µM.

Experiment [9] deals with T3, Inhibitor of nuclear factor kappa-B kinase subunit beta (Homo sapiens). The following applies: at 1 µM.
Experiment [10] addresses T4, Inhibitor of nuclear factor kappa-B kinase subunit epsilon (Homo sapiens) (UniProt Q14164).
T4 sequence (whole entry): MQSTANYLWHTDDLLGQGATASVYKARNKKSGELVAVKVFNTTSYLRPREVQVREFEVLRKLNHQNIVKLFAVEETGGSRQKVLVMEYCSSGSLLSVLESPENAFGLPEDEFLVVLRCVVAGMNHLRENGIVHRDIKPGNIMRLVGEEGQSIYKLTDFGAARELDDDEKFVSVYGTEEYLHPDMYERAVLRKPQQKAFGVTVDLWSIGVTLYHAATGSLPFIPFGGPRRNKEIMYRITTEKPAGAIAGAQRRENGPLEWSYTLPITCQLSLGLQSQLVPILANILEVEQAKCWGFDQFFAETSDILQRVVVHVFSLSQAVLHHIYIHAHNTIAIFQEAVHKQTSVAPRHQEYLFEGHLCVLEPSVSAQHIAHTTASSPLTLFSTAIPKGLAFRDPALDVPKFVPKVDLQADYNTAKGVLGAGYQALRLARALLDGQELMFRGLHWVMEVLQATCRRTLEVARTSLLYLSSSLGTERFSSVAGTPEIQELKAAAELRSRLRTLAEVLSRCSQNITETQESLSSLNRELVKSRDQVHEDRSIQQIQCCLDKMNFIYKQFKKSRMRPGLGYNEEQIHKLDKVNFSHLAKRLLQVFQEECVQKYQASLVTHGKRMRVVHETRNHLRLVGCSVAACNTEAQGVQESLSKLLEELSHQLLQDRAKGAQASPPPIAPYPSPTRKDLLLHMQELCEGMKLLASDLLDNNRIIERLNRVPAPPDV
The note with it: at 0.1 µM.

In experiment [11] the target is T4, Inhibitor of nuclear factor kappa-B kinase subunit epsilon (Homo sapiens). The note with it: at 1 µM.
The target of experiment [12] is T5, Serine/threonine-protein kinase Nek1 (Homo sapiens) (UniProt Q96PY6).
T5 sequence (whole entry): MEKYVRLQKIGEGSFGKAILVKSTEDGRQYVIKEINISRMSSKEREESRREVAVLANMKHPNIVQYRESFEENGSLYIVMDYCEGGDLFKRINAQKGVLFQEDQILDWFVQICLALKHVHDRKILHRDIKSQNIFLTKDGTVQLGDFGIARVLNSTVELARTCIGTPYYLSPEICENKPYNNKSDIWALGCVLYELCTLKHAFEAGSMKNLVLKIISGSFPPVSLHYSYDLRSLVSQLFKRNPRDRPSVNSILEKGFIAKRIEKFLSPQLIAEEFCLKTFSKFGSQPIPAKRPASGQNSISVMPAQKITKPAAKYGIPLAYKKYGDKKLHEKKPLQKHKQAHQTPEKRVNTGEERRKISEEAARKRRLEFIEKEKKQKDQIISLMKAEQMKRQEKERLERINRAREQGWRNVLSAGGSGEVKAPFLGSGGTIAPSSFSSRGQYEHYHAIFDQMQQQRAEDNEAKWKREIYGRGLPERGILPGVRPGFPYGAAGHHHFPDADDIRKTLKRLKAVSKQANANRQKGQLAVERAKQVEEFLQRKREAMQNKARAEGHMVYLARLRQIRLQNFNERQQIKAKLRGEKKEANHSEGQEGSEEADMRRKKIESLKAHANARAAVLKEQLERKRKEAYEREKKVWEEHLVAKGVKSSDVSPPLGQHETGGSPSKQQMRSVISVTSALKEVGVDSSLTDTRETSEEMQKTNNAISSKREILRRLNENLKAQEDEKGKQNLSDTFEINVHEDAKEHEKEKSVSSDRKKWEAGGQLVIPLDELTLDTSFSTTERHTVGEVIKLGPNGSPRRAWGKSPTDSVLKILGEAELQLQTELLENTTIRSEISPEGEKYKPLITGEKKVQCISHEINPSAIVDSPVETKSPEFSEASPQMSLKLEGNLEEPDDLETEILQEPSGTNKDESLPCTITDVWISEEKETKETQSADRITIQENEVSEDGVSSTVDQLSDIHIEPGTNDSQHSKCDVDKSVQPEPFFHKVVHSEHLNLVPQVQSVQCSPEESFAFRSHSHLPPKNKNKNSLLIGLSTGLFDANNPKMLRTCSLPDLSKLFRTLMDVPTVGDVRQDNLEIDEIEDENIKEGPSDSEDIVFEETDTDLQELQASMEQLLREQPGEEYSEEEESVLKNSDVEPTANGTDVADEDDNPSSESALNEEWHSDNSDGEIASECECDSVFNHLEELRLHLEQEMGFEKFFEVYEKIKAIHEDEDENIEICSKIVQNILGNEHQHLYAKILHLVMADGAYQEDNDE
The note with it: at 0.1 µM.

Experiment [13] addresses T5, Serine/threonine-protein kinase Nek1 (Homo sapiens). The following applies: at 1 µM.
In experiment [14] the target is T6, Serine/threonine-protein kinase Nek2 (Homo sapiens) (UniProt P51955).
T6 sequence (whole entry): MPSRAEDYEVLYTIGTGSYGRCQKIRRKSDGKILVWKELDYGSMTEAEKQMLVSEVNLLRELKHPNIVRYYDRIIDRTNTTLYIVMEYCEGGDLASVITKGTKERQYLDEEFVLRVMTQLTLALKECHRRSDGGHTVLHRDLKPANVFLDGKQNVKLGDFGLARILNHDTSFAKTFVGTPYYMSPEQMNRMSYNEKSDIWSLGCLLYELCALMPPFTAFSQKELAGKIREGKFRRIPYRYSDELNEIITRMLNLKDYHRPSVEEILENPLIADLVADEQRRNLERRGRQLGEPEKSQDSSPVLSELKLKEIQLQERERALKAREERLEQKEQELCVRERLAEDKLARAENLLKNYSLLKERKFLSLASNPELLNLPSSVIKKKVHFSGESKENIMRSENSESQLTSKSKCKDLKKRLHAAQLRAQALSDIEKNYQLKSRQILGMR
The note with it: at 0.1 µM.

Experiment [15] addresses T6, Serine/threonine-protein kinase Nek2 (Homo sapiens). The note with it: at 1 µM.
Experiment [16] has as its target Serine/threonine-protein kinase Nek6 (Homo sapiens) (UniProt Q9HC98). The note with it: at 0.1 µM.
Experiment [17] shares this target. The following applies: at 1 µM.
Experiment [18] deals with Serine/threonine-protein kinase Nek7 (Homo sapiens) (UniProt Q8TDX7). The following applies: at 0.1 µM.
Sequence of Serine/threonine-protein kinase Nek7 (Homo sapiens) (Q8TDX7 whole entry, looked up): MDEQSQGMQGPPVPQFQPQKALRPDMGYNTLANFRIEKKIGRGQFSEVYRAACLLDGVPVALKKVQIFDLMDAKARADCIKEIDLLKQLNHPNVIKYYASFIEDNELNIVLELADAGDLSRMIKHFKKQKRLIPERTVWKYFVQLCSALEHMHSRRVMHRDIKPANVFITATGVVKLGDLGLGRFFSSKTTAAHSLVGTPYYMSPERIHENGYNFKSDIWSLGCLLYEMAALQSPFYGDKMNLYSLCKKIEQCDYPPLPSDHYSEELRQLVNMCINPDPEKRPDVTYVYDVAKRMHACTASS
Experiment [19] shares this target. The following applies: at 1 µM.
The target of experiment [20] is T7, Serine/threonine-protein kinase Nek9 (Homo sapiens) (UniProt Q8TD19).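 Further: reported value is the mean percent inhibition of NEK9.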
T7 sequence (whole entry): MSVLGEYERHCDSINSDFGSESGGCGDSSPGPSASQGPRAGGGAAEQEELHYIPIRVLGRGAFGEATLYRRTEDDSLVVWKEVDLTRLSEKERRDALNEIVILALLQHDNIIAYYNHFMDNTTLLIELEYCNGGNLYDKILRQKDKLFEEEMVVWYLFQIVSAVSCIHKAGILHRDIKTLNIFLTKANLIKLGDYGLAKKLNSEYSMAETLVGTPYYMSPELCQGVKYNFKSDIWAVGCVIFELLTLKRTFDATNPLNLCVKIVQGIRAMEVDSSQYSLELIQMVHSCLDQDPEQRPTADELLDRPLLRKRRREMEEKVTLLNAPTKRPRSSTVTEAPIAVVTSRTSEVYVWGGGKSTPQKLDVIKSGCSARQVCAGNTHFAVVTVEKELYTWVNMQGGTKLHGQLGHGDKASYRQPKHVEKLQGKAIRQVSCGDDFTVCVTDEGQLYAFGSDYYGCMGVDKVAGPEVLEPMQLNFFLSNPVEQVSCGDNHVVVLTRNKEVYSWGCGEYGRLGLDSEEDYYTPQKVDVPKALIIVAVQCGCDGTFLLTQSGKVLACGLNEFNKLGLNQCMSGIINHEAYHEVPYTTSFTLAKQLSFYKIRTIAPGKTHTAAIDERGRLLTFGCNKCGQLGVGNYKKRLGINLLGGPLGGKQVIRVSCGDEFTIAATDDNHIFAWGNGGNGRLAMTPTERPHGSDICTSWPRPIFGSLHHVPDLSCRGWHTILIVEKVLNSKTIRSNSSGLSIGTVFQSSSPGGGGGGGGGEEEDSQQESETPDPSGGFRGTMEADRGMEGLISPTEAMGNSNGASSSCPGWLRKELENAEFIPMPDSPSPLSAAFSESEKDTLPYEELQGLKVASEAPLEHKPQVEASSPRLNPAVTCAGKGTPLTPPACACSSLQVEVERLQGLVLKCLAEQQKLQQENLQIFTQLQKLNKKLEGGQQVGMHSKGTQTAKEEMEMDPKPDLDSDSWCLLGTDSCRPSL
The note with it: at 0.1 µM.

Sequence of Serine/threonine-protein kinase Nek6 (Homo sapiens) (Q9HC98 whole entry): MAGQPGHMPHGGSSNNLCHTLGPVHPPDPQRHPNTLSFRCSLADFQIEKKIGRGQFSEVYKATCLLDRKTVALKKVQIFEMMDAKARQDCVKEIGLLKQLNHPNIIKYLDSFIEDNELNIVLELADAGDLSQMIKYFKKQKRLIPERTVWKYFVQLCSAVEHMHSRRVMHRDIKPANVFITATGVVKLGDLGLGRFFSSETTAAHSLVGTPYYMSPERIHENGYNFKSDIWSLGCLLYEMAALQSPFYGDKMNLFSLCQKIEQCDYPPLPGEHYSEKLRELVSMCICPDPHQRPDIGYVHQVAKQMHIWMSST
Sequence of Sphingosine kinase 1 (Homo sapiens) (Q9NYA1 whole entry): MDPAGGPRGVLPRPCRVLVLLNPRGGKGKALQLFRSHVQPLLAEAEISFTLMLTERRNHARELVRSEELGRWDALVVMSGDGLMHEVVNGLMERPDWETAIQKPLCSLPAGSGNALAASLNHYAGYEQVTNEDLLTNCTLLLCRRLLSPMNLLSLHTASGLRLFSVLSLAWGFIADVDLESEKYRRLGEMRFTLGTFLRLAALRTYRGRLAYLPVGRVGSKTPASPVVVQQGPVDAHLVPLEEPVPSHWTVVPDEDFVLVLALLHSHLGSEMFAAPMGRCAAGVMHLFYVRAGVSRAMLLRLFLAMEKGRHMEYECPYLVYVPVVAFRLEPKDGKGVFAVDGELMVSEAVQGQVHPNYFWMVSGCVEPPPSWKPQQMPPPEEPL

As to `O=C(O[C@H]1CN[C@H](C#Cc2cc3ncnc(Nc4ccc5c(cnn5Cc5ccccc5)c4)c3s2)C1)N1CCOCC1`, the inhibition in [1] is -0.72%; in experiment [2] it was 0.71%; in [3] it was -0.03%; in [4] it was -2.6%; in experiment [5] it was 1.05%; in [6], 1.12%. Further, the inhibition in experiment [7] was -2.78%; in experiment [8], -1.3%; in experiment [9] it was -0.9%; in experiment [10], -7.28%; in experiment [11] it was 2.35%; in experiment [12] it was 1.14%. In addition, the inhibition in [13] is -0.05%; in [14], 0.17%; in experiment [15] it was 0.04%; in [16], -0.55%; in [17], 1.2%; in [18], -1.22%. Also, the inhibition in [19] is 1.45%; in experiment [20], -1.71%.
